Measurements published in ChEMBL document CHEMBL3988442, “University of Dundee, Small-Polar-MMV Screening Library” (2021).
For part of these data: Measured potencies and affinities stand elsewhere.

How the values were obtained:
Design in all cases: scale not given: direction of the effect not stated beside the values
[1] = molecular target: Protein translocase subunit SecA (Escherichia coli (strain K12)) (UniProt P10408); test: Assay to Identify E. coli SecA ATPase Inhibitors; type: functional; settings: 30 µM
[2] = molecular target: T1, Ubiquitin-activating enzyme e1, putative (Leishmania donovani (strain BPK282A1)) (UniProt E9BSI1); test: Leishmania donovani Ubiquitin Activating Enzyme (LdE1); type: functional; settings: 30 µM
T1 sequence (whole entry): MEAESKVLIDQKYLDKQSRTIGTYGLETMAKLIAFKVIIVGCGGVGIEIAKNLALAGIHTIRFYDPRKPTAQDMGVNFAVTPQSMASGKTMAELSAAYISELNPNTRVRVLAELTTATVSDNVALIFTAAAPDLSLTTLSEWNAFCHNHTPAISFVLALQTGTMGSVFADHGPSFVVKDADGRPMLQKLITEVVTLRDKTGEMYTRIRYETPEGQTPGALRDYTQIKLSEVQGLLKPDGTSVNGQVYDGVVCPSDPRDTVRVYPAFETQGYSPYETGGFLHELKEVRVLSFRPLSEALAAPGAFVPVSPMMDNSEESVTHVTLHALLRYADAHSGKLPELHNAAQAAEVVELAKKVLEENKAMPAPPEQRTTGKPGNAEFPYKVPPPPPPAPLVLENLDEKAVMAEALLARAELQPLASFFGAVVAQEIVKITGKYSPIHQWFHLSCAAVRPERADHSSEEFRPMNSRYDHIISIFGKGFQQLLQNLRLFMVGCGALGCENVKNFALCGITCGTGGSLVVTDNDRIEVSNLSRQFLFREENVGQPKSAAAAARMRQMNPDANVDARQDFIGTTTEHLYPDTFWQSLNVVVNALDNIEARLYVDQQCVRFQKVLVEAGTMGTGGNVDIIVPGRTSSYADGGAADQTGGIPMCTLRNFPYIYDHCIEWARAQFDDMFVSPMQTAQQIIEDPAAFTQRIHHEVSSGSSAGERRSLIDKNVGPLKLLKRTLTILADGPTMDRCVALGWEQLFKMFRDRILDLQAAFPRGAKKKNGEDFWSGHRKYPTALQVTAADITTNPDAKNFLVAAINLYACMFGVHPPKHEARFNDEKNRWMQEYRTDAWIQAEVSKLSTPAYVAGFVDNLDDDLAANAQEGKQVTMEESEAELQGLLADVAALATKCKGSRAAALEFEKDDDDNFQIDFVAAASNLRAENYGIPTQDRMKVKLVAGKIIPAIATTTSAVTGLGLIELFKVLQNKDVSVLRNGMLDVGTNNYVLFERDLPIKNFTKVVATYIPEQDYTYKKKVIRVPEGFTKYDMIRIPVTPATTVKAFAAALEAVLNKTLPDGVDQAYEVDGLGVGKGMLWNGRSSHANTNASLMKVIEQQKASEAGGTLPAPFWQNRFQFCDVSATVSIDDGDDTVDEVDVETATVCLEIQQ

[3] = molecular target: AMP-activated protein kinase, AMPK (Homo sapiens) (UniProt P54646+O43741+P54619+Q9UGJ0+Q9Y478+Q13131+Q9UGI9); test: AMP-dependent Kinase enzyme assay. An in vitro enzyme assay that detects ADP turnover that is directly proportional to AMPK activity. This uses naive AMPK that is activated during the assay with MK-8722; type: functional; settings: 30 µM
[4] = molecular target: Sialic acid-binding Ig-like lectin 9 (Homo sapiens) (UniProt Q9Y336); test: Hs-Siglec9 ALPHAscreen SOP 20170721; settings: 10 µM
Trypanosoma cruzi = test: Trypanosoma cruzi phosphomannomutase and mannose-1-phosphate guanylyltransferase assay; type: functional; settings: 10 µM
[5] = molecular target: T2, Arginase-2, mitochondrial (Homo sapiens) (UniProt P78540); test: in vitro enzyme assay to detect the production of urea directly proportional to the activity of Arginase II; type: functional; settings: 33.3 µM; note: in the data most compounds retested in dose-response had high values
T2 sequence (whole entry): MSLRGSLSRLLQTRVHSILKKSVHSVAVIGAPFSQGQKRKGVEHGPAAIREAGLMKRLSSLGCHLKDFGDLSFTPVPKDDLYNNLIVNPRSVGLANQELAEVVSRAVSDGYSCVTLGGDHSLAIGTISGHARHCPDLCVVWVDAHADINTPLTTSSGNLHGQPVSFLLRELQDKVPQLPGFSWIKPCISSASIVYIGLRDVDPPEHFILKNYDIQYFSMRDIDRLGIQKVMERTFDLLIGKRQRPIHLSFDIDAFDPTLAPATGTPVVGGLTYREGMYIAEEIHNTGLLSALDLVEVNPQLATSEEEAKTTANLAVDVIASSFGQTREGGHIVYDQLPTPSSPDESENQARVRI

[6] = molecular target: T3, Proteasome subunit beta (Trypanosoma cruzi) (UniProt O96673); test: Trypanosoma cruzi proteasome chymotrypsin-like activity (TcProtChymo) assay.; note: in the data most compounds retested in dose-response had high values; type: functional; settings: 9.37 µM
T3 sequence (whole entry): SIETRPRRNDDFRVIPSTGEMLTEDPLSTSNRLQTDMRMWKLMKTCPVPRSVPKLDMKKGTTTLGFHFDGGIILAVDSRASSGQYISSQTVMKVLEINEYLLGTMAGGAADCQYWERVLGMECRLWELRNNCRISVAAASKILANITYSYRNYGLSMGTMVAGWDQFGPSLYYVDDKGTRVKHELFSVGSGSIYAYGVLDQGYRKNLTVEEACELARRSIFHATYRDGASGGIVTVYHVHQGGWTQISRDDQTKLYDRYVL

Homo sapiens = species on record: Homo sapiens; test: To identify inhibition of the IFN signalling (Jak-Stat) pathway via expression of an eGFP reporter gene under the control of an IFN-stimulated response element (ISRE) containing MxA promoter.; type: functional; settings: 30 µM
[7] = molecular target: T4, Tyrosyl-tRNA synthetase, putative (Trypanosoma cruzi (strain CL Brener)) (UniProt Q4DSP6); test: Trypanosoma cruzi tyrosyl tRNA synthetase (TcYRS) _High Tyrosine SOP; type: functional; settings: 30 µM; note: in the data most compounds retested in dose-response had high values
T4 sequence (whole entry): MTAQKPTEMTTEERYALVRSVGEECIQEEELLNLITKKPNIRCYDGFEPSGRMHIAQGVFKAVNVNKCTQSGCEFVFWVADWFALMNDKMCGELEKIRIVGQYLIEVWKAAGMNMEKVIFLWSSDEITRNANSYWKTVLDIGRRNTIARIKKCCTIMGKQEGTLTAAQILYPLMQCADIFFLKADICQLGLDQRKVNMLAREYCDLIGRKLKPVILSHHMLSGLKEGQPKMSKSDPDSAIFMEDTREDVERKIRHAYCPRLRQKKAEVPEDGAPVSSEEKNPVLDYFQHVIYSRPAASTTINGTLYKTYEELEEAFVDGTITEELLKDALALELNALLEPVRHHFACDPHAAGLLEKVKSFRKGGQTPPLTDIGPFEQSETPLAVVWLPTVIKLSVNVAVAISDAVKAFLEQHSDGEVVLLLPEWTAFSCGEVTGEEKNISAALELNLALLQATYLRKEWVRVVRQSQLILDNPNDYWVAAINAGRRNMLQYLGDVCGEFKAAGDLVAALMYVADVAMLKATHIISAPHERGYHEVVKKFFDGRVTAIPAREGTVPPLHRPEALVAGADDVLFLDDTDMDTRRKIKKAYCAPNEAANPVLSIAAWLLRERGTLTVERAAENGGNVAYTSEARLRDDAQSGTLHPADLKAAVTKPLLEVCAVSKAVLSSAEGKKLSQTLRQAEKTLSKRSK

[8] = molecular target: T4, Tyrosyl-tRNA synthetase, putative (Trypanosoma cruzi (strain CL Brener)); test: Trypanosoma cruzi tyrosyl tRNA synthetase (TcYRS) SOP; type: functional; settings: 30 µM
[9] = molecular target: Chromo domain-containing protein 1 (Saccharomyces cerevisiae (strain ATCC 204508 / S288c) (Baker's yeast)) (UniProt P32657); test: ScCHD-1 Enzyme Inhibition Assay; type: functional; settings: 30 µM; note: in the data most compounds retested in dose-response had high values
Chain of Chromo domain-containing protein 1 (Saccharomyces cerevisiae (strain ATCC 204508 / S288c) (Baker's yeast)) (P32657 whole entry, the tested form may be a part): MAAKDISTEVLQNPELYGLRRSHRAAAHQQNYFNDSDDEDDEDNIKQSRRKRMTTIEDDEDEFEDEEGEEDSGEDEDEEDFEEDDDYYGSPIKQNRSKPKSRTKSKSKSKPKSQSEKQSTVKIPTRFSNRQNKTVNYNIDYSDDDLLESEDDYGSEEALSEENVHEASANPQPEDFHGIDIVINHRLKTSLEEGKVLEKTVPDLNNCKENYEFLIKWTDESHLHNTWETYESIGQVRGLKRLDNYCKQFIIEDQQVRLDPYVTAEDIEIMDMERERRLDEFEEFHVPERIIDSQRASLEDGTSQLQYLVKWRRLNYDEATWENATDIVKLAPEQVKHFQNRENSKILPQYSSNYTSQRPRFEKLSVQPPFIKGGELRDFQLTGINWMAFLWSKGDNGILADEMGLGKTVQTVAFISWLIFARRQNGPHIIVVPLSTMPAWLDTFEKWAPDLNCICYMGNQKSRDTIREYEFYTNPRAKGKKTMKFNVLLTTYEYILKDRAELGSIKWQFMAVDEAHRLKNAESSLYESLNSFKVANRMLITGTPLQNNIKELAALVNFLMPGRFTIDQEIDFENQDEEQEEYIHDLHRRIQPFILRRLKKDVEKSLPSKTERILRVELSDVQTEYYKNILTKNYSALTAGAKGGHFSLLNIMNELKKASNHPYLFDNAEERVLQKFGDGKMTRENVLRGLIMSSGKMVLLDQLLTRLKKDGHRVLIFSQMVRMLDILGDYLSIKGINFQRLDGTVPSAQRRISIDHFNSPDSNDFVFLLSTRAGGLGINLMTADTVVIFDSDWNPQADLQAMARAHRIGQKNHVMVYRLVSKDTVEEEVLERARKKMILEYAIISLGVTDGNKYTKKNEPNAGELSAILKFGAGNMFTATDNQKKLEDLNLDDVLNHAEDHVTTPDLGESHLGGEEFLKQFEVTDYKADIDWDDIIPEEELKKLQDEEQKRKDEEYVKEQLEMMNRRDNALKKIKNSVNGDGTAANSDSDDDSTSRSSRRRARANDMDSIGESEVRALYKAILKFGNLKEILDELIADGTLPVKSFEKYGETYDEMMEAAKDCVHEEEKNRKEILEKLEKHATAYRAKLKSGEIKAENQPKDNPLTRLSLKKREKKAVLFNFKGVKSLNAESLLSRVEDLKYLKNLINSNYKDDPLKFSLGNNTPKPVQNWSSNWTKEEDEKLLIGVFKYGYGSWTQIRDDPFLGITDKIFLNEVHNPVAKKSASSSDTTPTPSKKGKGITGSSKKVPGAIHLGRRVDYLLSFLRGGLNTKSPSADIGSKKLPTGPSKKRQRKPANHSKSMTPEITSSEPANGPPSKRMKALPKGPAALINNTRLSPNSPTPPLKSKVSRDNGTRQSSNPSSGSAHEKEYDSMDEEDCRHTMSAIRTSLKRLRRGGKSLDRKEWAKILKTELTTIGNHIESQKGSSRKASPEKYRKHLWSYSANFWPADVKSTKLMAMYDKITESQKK

Chain of Protein translocase subunit SecA (Escherichia coli (strain K12)) (P10408 whole entry): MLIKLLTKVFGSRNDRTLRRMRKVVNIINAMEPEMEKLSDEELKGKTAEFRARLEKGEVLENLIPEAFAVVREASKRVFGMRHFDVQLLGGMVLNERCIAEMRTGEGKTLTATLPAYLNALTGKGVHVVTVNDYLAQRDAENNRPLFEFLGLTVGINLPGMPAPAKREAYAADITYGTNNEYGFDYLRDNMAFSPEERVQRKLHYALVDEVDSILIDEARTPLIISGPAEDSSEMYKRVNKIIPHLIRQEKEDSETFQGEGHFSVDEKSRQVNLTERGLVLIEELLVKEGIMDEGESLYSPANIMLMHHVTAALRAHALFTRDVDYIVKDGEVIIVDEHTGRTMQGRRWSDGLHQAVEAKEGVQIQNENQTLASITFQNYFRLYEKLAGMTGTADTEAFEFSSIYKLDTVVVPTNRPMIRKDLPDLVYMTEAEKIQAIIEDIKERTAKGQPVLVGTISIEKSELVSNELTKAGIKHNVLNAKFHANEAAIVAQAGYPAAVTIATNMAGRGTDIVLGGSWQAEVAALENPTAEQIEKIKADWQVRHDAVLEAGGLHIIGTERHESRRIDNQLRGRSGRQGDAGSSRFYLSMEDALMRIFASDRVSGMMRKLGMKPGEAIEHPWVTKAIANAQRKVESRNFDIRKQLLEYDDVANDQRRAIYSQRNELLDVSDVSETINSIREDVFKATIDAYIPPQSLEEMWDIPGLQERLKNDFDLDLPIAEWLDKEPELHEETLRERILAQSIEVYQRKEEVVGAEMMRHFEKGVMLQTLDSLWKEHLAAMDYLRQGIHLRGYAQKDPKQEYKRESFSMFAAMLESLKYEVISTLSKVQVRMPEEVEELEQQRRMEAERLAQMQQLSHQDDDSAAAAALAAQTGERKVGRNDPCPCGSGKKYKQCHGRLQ
Chain of Sialic acid-binding Ig-like lectin 9 (Homo sapiens) (Q9Y336 whole entry): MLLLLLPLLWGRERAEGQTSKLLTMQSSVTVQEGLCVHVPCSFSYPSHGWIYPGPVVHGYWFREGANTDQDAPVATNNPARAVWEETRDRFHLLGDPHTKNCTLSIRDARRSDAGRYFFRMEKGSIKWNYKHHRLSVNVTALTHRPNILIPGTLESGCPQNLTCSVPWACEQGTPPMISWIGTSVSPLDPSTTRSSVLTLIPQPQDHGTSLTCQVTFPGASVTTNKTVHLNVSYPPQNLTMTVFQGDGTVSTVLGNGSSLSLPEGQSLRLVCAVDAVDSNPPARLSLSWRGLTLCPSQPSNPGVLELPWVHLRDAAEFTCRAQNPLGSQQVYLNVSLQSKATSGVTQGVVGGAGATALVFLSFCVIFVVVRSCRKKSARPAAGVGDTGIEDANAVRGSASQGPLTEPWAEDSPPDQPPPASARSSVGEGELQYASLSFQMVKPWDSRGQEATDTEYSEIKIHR

Row | SMILES | Percent Effect [1] [%] | Percent Effect [2] [%] | Percent Effect [3] [%] | Percent Effect [4] [%] | Percent Effect (Trypanosoma cruzi) [%] | Percent Effect [5] [%] | Percent Effect [6] [%] | Percent Effect (Homo sapiens) [%] | Percent Effect [7] [%] | Percent Effect [8] [%] | Percent Effect [9] [%]
1 | CN(C)C(=O)N1CCN(CCn2nc3ccccn3c2=O)CC1 | 0.243 | 7.89 | 0.915 | -3.62 | -6.13 | 0 | 20.8 | 3.27 | 6.38 | 5.2 | -5.93
2 | Cn1cnc(S(=O)(=O)N2CCN(Cc3ccco3)CC2)c1Cl | -3.16 | 4.17 | -1.11 | 4.71 | 0.291 | 0 | 4.74 | 8.03 | -17.9 | 5.13 | -0.35
3 | O=C(CN1CCc2c(ncn2C2CC2)C1)NC1CC1 | -2.66 | -3.8 | -0.272 | 5.53 | -2.56 | 3.66 | 9.09 | 5.09 | 2.08 | 5.06 | -4.23
4 | CCn1ccnc1CN(C)C1CCCN(CCc2ccccc2)C1 (stereo unspecified) | -7.05 | 0 | 0.137 | 4.16 | -3.64 | 4.14 | 0.832 | -8.38 | 5.38 | 3.7 | 2.42
5 | O=C(c1ccc2c(c1)CCC2)N1C[C@@H](CN2CCOCC2)[C@@H](CO)C1 | -4.64 | 2.67 | 1.02 | 21.3 | -6.52 | 0 | 1.22 | 0.733 | 3.83 | 3.7 | -3.15
6 | OCCN1CCOC2(CCCN(c3cccc(F)c3)C2)C1 (stereo unspecified) | -3.44 | 13.3 | 5.94 | -3.82 | 0.394 | 0.233 | 8.55 | 3.49 | 10.6 | 24.4 | -6.84
7 | Cc1occc1C(=O)N1CCC[C@]2(C[C@@H](OCc3ccncc3)CO2)C1 | 0.103 | 10.7 | 1.3 | 1.1 | -1.16 | -23.5 | 16.4 | -0.395 | 7.29 | 22.5 | -5.63
8 | CC(C)(C)c1cnc(CN2CCC(c3ccnn3CCO)CC2)o1 | -2.61 | 2.53 | 7.52 | 9.51 | 7.46 | -3.42 | -3.69 | 20.2 | 3.45 | 11.4 | -1.55
9 | Cc1nc(NCc2ccc(C)o2)cc(C(=O)N2CCOCC2)n1 | -5.2 | 15.6 | -13.8 | 14.3 | 9.14 | -55.2 | 10.5 | 4.67 | 4.3 | 8.64 | -6.33
10 | CC(C)c1ccc(C(C)NC(=O)N2CCC(n3cncn3)CC2)cc1 (stereo unspecified) | -4.08 | 10.1 | -2.45 | 13.7 | -3.87 | 0 | 5.49 | 13.3 | 3.45 | 8.86 | -3.06
11 | CC(=O)c1cc(CC(=O)NCc2ccc(CN(C)C)cc2)cs1 | -2.94 | 8.11 | -1.37 | 9.94 | 6.37 | 0.476 | -1.21 | 1.37 | 2.65 | 4.88 | -2.09
12 | O=C(CCCc1nc2ccccc2[nH]1)N1CCCC(n2cccn2)C1 (stereo unspecified) | -4.65 | 10.5 | -3.13 | 5.64 | 8.27 | -5.36 | 7.18 | -2.05 | 5.39 | 17.1 | -12
13 | O=C(NC1(c2nnn(Cc3ccncc3)n2)CCCC1)c1ccccc1 | -6.65 | 2.67 | -7.02 | 6.6 | 1.85 | 0.521 | -25.6 | -24.1 | 7.1 | 16.1 | -2.08
14 | CC(=O)Nc1nc(C(=O)N2CCCC(n3nc(C)cc3C)C2)cs1 (stereo unspecified) | -5.42 | 0 | 5.38 | -3.57 | -5.13 | -1.8 | -7.02 | -2.38 | -2.46 | -11.1 | 5.41
15 | Cn1cc(N2CCC3(CCN(Cc4nccs4)C3)C2=O)cn1 (stereo unspecified) | -2.64 | 2.7 | 4.13 | -6.07 | -4.2 | 0.319 | 16.4 | -1.48 | 4.32 | 10.3 | -0.716
16 | Cc1n[nH]c(C)c1NC(=O)CN1CCc2c(nc(C3CC3)n2C)C1 | -1.39 | 20.8 | -6.42 | -4.94 | -9.36 | 0 | 10.6 | 37.3 | 3.88 | 2.44 | -7.54
17 | Cc1ccc(S(=O)(=O)N2C[C@H]3C[C@H](NC(=O)c4ccn(C)n4)[C@H]3C2)cc1 | -7.65 | 17.6 | -0.91 | 4.49 | -0.395 | -3.48 | 9.36 | 16.8 | 2.15 | 9.09 | -25.8
18 | Cn1cc(N2CC3(CCN(CC4CCOCC4)CC3)OCC2=O)cn1 | -1.91 | 9.33 | 1.65 | 6.72 | -0.197 | 2.99 | 19.8 | 17.2 | 4.23 | 12.8 | -4.82
19 | COc1ccnc(N2CCN(C(=O)Cc3ccc(C)s3)CC2)n1 | -2.28 | -2.6 | 5.06 | 8.15 | 2.84 | -0.632 | 13.8 | -7.95 | 9.52 | 25.9 | -9.7
20 | CC(C)COC(C)C(=O)N1CCN(S(C)(=O)=O)CC1 (stereo unspecified) | -3.12 | 8.22 | -1.38 | 2.29 | 3.53 | 1.36 | 8.34 | -1.94 | 4.3 | 20 | -4.42
21 | Cc1nc(C)c(C(=O)NCCNC(=O)Cc2cccc(F)c2)s1 | -3.25 | 16.2 | -2.81 | 1.34 | 0.464 | 0.924 | 17.8 | 17.9 | 9.9 | 18.3 | -4.49
